Assay in all cases: DAPPL (digital affinity profiling via proximity ligation, sequencing); 10 mM Tris-HCl pH 7.5, 50 mM NaCl, 1 mM DTT, 4% glycerol, room temperature, 30 min; GST-TFs on glutathione beads, 16-mer random dsDNA library, 0.1% formaldehyde crosslink after washing; high values mean tight binding
One assay deals with T1, FEV (Homo sapiens, UniProt Q99581 1-238).
T1 sequence: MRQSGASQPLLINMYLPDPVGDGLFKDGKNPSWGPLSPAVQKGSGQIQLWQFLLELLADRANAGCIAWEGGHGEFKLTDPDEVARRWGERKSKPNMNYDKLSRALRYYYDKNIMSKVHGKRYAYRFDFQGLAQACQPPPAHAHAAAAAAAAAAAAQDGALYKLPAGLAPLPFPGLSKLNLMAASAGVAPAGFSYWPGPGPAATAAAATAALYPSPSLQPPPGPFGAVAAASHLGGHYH
The note with it: protein: recombinant; tags: N-terminal GST; dsDNA, one strand shown. An outline of the steps: (§1)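 A tag-only sample was pooled with DNA-barcoded human transcription factors that had been expressed in yeast as GST fusions and captured on glutathione beads. The pools were incubated for 30 min at room temperature with 200 nmole of a random double-stranded 16-mer DNA library in Tris/NaCl/DTT/glycerol buffer, then washed, crosslinked with 0.1% formaldehyde, proximity-ligated (BsaI/T4 ligase, 1 h, 37 °C), PCR-amplified and sequenced on an Illumina NextSeq500. Binding signal is each hexamer's read frequency for a factor divided by its frequency for the tag-only sample.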

In a further assay the target is ETV5 (Homo sapiens, UniProt P41161 1-510). The note with it: protein: recombinant; tags: N-terminal GST; dsDNA, one strand shown. In short, it runs like this: as §1
Sequence of ETV5 (P41161 whole entry): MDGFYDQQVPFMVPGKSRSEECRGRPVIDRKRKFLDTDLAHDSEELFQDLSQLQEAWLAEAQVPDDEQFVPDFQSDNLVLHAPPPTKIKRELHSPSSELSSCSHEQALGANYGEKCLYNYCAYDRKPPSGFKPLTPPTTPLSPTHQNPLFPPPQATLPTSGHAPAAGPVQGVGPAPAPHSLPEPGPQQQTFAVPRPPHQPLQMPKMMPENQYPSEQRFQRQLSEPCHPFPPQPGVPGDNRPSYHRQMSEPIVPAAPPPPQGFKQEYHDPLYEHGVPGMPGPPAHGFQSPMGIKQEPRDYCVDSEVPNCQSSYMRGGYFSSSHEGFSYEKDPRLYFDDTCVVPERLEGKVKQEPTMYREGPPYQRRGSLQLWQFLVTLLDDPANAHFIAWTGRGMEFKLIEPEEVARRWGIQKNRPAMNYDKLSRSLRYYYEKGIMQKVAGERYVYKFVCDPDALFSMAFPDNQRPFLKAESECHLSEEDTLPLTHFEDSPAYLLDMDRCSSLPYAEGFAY
Another assay addresses HSF1 (Homo sapiens, UniProt Q00613 1-529). The note with it: protein: recombinant; tags: N-terminal GST; chain copies: 3; dsDNA, one strand shown. In short, it runs like this: as §1
The next assay addresses T2, SPIC (Homo sapiens, UniProt Q8N5J4 1-248).
T2 sequence: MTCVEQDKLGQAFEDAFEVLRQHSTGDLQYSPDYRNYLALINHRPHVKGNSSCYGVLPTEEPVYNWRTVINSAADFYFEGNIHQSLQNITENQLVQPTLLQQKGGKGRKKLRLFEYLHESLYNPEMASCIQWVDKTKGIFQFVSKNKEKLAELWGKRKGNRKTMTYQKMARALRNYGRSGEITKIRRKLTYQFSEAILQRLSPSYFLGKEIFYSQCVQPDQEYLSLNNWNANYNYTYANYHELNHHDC
The note with it: protein: recombinant; tags: N-terminal GST; dsDNA, one strand shown. In short, it runs like this:
as §1

Another assay concerns the target ELF4 (Homo sapiens, UniProt Q99607 1-663). The note with it: protein: recombinant; tags: N-terminal GST; dsDNA, one strand shown. In short, it runs like this: as §1
The target of a further assay is T3, ELK4 (Homo sapiens, UniProt P28324-2 1-405).
T3 sequence: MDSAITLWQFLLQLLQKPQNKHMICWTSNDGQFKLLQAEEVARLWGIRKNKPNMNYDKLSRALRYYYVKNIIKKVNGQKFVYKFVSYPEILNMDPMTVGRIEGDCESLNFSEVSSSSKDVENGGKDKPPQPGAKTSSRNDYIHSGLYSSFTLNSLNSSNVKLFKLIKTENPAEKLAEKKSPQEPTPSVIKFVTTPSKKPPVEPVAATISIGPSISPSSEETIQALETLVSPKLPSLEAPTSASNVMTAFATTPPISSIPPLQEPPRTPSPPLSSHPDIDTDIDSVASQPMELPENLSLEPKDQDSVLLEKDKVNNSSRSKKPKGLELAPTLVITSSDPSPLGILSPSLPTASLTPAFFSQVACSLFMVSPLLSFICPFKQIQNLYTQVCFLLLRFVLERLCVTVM
The note with it: protein: recombinant; tags: N-terminal GST; dsDNA, one strand shown. In short, it runs like this: as §1

The target in a further assay is T4, ETV2 (Homo sapiens, UniProt O00321 1-342).
T4 sequence: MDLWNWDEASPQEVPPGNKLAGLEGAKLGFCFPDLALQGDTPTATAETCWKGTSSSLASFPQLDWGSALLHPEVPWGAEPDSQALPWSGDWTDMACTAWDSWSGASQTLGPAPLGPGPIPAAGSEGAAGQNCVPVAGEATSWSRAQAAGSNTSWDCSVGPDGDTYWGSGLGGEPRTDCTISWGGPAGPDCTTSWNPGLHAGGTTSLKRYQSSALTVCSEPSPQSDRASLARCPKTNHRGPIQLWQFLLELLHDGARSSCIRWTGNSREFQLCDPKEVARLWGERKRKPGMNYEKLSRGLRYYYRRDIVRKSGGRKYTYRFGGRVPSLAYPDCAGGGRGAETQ
The note with it: protein: recombinant; tags: N-terminal GST; dsDNA, one strand shown. An outline of the steps:
as §1

In another assay the target is T5, ELF3 (Homo sapiens, UniProt P78545 1-371).
T5 sequence: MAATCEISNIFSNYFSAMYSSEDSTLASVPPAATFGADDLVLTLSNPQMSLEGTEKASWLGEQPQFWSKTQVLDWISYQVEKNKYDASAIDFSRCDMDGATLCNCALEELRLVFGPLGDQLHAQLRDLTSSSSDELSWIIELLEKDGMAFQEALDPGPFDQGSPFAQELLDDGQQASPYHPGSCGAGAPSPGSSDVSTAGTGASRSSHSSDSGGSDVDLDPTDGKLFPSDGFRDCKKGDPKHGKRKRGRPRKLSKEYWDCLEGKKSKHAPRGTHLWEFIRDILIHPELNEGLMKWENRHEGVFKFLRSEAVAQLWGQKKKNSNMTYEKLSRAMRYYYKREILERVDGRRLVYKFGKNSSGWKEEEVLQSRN
The note with it: protein: recombinant; tags: N-terminal GST; dsDNA, one strand shown. An outline of the steps: as §1

The target of the next assay is CRX (Homo sapiens, UniProt O43186 1-299). The note with it: protein: recombinant; tags: N-terminal GST; dsDNA, one strand shown. In short, it runs like this:
as §1

A further assay deals with ETV1 (Homo sapiens, UniProt P50549 1-477). The note with it: protein: recombinant; tags: N-terminal GST; dsDNA, one strand shown. In short, it runs like this:
as §1

A further assay has as its target T6, ERF (Homo sapiens, UniProt P50548 1-548).
T6 sequence: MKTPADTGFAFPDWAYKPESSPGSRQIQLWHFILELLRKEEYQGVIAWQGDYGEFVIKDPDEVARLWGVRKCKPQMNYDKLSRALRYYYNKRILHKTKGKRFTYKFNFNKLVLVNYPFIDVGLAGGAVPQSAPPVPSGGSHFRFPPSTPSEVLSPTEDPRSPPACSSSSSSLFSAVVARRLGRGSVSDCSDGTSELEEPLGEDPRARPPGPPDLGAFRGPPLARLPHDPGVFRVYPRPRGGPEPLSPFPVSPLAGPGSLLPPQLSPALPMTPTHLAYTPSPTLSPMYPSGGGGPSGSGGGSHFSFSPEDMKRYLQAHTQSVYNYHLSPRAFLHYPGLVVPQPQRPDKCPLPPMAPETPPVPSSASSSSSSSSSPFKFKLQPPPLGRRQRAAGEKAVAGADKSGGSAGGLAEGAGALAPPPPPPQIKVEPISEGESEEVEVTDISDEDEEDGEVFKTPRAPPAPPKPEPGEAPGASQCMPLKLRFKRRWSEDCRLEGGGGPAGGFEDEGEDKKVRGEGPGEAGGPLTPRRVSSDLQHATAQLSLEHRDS
The note with it: protein: recombinant; tags: N-terminal GST; dsDNA, one strand shown. An outline of the steps:
as §1

Another assay concerns the target T7, ETV3L (Homo sapiens, UniProt Q6ZN32 1-361).
T7 sequence: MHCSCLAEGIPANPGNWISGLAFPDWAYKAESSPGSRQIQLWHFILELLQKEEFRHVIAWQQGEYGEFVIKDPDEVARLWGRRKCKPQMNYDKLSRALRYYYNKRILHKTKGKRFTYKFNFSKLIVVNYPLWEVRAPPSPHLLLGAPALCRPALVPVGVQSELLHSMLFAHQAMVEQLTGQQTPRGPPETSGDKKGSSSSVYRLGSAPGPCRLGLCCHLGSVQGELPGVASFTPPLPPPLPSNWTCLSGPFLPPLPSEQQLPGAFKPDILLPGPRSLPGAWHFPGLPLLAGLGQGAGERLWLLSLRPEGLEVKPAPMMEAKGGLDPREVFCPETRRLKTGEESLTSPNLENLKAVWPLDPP
The note with it: protein: recombinant; tags: N-terminal GST; dsDNA, one strand shown. In short, it runs like this:
as §1

The next assay addresses T8, ETS2 (Homo sapiens, UniProt P15036 1-469).
T8 sequence: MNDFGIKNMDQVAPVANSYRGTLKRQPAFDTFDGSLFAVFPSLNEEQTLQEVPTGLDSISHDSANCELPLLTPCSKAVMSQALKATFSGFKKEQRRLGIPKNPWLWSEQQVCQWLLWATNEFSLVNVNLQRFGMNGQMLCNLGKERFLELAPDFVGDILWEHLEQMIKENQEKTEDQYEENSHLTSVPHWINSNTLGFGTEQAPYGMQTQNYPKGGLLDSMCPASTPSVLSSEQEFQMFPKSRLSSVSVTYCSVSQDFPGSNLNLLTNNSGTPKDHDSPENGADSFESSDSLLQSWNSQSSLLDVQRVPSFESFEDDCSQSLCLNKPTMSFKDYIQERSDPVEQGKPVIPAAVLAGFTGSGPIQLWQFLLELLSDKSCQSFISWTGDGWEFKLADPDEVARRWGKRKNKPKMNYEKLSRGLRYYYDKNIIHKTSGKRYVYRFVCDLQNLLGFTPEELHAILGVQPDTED
The note with it: protein: recombinant; tags: N-terminal GST; dsDNA, one strand shown. An outline of the steps:
as §1

A further assay concerns the target T9, SPDEF (Homo sapiens, UniProt O95238 1-335).
T9 sequence: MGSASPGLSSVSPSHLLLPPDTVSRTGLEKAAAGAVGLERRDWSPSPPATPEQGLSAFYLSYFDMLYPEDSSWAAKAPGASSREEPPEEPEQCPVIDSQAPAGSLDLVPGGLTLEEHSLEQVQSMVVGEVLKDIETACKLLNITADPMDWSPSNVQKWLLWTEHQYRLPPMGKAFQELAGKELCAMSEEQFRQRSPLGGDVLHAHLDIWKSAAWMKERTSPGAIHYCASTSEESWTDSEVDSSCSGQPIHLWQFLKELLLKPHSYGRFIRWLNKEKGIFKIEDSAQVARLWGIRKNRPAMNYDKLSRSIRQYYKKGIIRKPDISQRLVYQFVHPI
The note with it: protein: recombinant; tags: N-terminal GST; dsDNA, one strand shown. An outline of the steps: as §1

In the next assay the target is T10, ETV7 (Homo sapiens, UniProt Q9Y603 1-341).
T10 sequence: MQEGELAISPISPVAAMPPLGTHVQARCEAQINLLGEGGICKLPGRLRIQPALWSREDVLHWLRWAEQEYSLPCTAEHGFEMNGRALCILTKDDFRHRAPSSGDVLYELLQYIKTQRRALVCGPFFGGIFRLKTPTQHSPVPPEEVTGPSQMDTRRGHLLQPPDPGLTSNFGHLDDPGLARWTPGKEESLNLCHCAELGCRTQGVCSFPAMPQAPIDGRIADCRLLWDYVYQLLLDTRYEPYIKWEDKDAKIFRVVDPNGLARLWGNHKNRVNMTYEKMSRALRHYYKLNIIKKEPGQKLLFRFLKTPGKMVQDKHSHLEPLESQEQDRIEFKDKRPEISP
The note with it: protein: recombinant; tags: N-terminal GST; dsDNA, one strand shown. An outline of the steps:
as §1

The target of a further assay is T11, ELF5 (Homo sapiens, UniProt Q9UKW6-2 1-255).
T11 sequence: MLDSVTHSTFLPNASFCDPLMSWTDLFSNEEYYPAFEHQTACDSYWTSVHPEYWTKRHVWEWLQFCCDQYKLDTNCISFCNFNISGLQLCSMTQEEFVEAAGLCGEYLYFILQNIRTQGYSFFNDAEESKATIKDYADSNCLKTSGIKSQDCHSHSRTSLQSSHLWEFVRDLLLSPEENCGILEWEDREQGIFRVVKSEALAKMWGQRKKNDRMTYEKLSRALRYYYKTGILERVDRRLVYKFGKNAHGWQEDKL
The note with it: protein: recombinant; tags: N-terminal GST; dsDNA, one strand shown. In short, it runs like this: as §1

The next assay deals with T12, ETV3 (Homo sapiens, UniProt P41162-2 1-143).
T12 sequence: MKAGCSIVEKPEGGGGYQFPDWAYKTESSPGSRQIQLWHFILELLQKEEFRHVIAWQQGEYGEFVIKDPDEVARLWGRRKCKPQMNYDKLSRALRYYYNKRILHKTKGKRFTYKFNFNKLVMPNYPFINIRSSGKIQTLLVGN
The note with it: protein: recombinant; tags: N-terminal GST; dsDNA, one strand shown. In short, it runs like this:
as §1

A further assay has as its target ETV6 (Homo sapiens, UniProt P41212 1-452). The note with it: protein: recombinant; tags: N-terminal GST; dsDNA, one strand shown. In short, it runs like this: as §1

Sequence of ELF4 (Q99607 whole entry): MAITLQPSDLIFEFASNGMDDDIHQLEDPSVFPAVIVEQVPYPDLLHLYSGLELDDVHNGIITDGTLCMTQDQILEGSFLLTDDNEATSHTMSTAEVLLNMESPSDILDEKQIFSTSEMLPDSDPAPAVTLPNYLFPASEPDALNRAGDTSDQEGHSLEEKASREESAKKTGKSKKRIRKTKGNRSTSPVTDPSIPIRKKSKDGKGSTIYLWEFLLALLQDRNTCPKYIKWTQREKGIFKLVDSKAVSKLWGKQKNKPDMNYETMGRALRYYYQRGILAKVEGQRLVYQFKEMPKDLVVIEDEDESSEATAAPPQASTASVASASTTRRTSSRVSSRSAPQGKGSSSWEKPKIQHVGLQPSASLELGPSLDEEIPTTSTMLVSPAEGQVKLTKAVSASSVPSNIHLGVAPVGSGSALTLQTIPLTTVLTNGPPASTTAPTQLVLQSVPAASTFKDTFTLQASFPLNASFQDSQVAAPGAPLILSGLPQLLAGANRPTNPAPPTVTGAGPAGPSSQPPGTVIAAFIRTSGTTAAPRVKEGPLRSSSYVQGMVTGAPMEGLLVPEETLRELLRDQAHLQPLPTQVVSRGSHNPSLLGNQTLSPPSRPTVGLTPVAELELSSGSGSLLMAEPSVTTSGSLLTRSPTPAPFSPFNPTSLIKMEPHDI
Sequence of ETV1 (P50549 whole entry): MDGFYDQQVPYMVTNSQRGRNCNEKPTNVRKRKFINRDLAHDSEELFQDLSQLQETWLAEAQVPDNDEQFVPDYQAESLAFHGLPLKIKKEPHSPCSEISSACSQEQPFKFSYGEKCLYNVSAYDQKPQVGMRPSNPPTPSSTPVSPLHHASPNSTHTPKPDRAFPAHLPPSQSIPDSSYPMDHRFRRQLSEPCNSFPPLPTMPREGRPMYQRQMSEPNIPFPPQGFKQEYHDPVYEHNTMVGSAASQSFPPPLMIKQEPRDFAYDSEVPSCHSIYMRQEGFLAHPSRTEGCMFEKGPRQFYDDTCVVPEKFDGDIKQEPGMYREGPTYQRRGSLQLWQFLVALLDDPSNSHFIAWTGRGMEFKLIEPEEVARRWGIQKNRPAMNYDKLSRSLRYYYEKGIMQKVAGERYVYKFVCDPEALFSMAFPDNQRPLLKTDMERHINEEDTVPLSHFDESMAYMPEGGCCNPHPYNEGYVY
Sequence of CRX (O43186 whole entry): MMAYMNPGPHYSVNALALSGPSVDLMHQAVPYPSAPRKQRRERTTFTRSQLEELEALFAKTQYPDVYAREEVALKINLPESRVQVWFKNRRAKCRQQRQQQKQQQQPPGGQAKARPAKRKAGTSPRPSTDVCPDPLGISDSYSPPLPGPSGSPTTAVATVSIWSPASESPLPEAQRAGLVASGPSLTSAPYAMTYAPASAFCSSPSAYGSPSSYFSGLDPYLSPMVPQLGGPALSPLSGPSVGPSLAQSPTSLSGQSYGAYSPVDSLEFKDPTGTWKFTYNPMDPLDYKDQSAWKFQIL
Sequence of ETV6 (P41212 whole entry): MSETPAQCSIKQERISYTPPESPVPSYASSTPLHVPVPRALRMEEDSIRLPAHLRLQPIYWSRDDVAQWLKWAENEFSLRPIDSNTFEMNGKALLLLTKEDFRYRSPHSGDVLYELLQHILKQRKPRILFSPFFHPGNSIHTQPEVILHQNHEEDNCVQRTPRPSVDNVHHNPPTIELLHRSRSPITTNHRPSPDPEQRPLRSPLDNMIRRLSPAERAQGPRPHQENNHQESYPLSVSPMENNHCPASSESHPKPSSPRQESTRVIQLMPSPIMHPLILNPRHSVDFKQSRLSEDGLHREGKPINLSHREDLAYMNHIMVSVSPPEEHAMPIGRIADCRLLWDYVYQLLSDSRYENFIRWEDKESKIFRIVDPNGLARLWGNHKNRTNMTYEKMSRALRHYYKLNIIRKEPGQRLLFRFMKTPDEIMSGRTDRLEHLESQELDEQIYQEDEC
Sequence of HSF1 (Q00613 whole entry): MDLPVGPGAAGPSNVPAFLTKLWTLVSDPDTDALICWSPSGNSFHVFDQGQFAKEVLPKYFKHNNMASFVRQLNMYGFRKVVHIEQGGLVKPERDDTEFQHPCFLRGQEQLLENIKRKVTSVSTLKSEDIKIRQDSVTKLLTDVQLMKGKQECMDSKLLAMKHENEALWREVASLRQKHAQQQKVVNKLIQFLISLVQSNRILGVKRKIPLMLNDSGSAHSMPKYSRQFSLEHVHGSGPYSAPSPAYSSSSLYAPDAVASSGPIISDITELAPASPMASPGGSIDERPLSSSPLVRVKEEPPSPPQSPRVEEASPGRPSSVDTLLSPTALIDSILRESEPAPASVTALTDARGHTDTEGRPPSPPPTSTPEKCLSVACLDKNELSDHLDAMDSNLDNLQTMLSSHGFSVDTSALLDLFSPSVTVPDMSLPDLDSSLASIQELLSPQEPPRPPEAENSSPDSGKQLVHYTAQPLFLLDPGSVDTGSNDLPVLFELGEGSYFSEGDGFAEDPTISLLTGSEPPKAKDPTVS

For the sequence GTTTCT, the binding signal with FEV was 1.16 fold enrichment (6-mer frequency, TF over GST control); with ETV5, 1.24 fold enrichment (6-mer frequency, TF over GST control); with HSF1 it was 1.84 fold enrichment (6-mer frequency, TF over GST control); with SPIC, 1.28 fold enrichment (6-mer frequency, TF over GST control); with ELF4, 1.28 fold enrichment (6-mer frequency, TF over GST control); with ELK4, 1.15 fold enrichment (6-mer frequency, TF over GST control). Besides, the binding signal with ETV2 was 1.25 fold enrichment (6-mer frequency, TF over GST control); in the assay with ELF3, 1.2 fold enrichment (6-mer frequency, TF over GST control); with CRX it was 1.15 fold enrichment (6-mer frequency, TF over GST control); in the assay with ETV1, 1.33 fold enrichment (6-mer frequency, TF over GST control); with ERF it was 1.24 fold enrichment (6-mer frequency, TF over GST control); with ETV3L it was 1.33 fold enrichment (6-mer frequency, TF over GST control). In addition, the binding signal with ETS2 was 1.28 fold enrichment (6-mer frequency, TF over GST control); with SPDEF it was 1.21 fold enrichment (6-mer frequency, TF over GST control); with ETV7, 1.38 fold enrichment (6-mer frequency, TF over GST control); with ELF5, 1.31 fold enrichment (6-mer frequency, TF over GST control); with ETV3, 1.24 fold enrichment (6-mer frequency, TF over GST control); with ETV6, 1.28 fold enrichment (6-mer frequency, TF over GST control).

Source of the values: paper PMC7862700, “An all-to-all approach to the identification of sequence-specific readers for epigenetic DNA modifications on cytosine”.
